“And” between values parts separate entries of the source, which are not always exact repeats. Equal values may be shown once. The campaign covered roughly 5,500 compounds. About 2,000 (36%) were called active. Not shown: some 18% with an inconclusive outcome. No stated cut-off is given here; in the data, active means normalized growth mostly below about 0.91 (no sharp cut-off); inconclusive means no clear call, values can overlap the other calls; inactive means mostly above about 0.92. Some of the results follow.
Assay: chemical genetic growth profiling, strain panel (AID 1159580);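 further: tested at 20 µM; growth read once vehicle control cultures reached saturation at 30 °C; 1 = growth at the plate median or of vehicle wells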
Conditions: S. cerevisiae deletion strains, growth OD

Measured: normalized growth

COc1c(OC)c2occc2c2oc(=O)ccc12
inactive: locus YAL021C, strain ccr4, stronger effect = lower value 0.988 | locus YAL026C, strain drs2, stronger effect = lower value 0.987 | locus YAL030W, strain snc1, stronger effect = lower value 0.99 | locus YBL061C, strain skt5, stronger effect = lower value 0.979 | locus YBR009C, strain hhf1, stronger effect = lower value 0.958 | locus YBR021W, strain FUR4, stronger effect = lower value 1.01 | locus YBR023C, strain chs3, stronger effect = lower value 0.976 | locus YBR171W, strain sec66, stronger effect = lower value 0.973 | locus YBR229C, strain ROT2, stronger effect = lower value 0.967 | locus YBR231C, strain swc5, stronger effect = lower value 0.96 | locus YBR279W, strain paf1, stronger effect = lower value 0.973 | locus YCL011C, strain gbp2, stronger effect = lower value 0.979 | locus YCL016C, strain dcc1, stronger effect = lower value 0.98 | locus YCL029C, strain bik1, stronger effect = lower value 0.983 | locus YCL061C, strain MRC1, stronger effect = lower value 0.978 | locus YCL069W, strain vba3, stronger effect = lower value 0.989 | locus YCR088W, strain abp1, stronger effect = lower value 0.987 | locus YDL005C, strain med2, stronger effect = lower value 0.998 | locus YDL035C, strain GPR1, stronger effect = lower value 0.924 | locus YDL040C, strain nat1, stronger effect = lower value 0.981 | locus YDL074C, strain BRE1, stronger effect = lower value 0.86 | locus YDL101C, strain DUN1, stronger effect = lower value 0.949 | locus YDL134C, strain PPH21, stronger effect = lower value 0.948 | locus YDL185W, strain tfp1, stronger effect = lower value 0.945 | locus YDR001C, strain nth1, stronger effect = lower value 0.973 | locus YDR069C, strain doa4, stronger effect = lower value 1 | locus YDR101C, strain arx1, stronger effect = lower value 0.927 | locus YDR137W, strain rgp1, stronger effect = lower value 0.952 | locus YDR159W, strain sac3, stronger effect = lower value 1.01 | locus YDR297W, strain sur2, stronger effect = lower value 0.974 | locus YDR318W, strain mcm21, stronger effect = lower value 0.95 | locus YDR334W, strain swr1, stronger effect = lower value 0.967 | locus YDR335W, strain msn5, stronger effect = lower value 0.978 | locus YDR388W, stronger effect = lower value 0.959 | locus YDR392W, strain spt3, stronger effect = lower value 0.765 | locus YEL003W, strain gim4, stronger effect = lower value 0.982 | locus YEL037C, strain rad23, stronger effect = lower value 0.981 | locus YEL061C, strain CIN8 (second series), stronger effect = lower value 0.984 | locus YEL061C, strain CIN8, stronger effect = lower value 0.963 | locus YER015W, strain faa2, stronger effect = lower value 0.972 | locus YER016W, strain bim1, stronger effect = lower value 0.984 | locus YER110C, stronger effect = lower value 0.949 | locus YER111C, strain swi4, stronger effect = lower value 0.992 | locus YER155C, strain BEM2, stronger effect = lower value 0.962 | locus YER167W, strain BCK2, stronger effect = lower value 0.97 | locus YFR010W, strain ubp6, stronger effect = lower value 0.98 | locus YGL078C, strain dbp3, stronger effect = lower value 0.979 | locus YGL086W, strain mad1, stronger effect = lower value 0.937 | locus YGL167C, strain pmr1, stronger effect = lower value 0.975 | locus YGL173C, strain kem1, stronger effect = lower value 0.986 | locus YGL227W, strain vid30, stronger effect = lower value 0.994 | locus YGL240W, strain doc1, stronger effect = lower value 0.931 | locus YGL248W, strain PDE1, stronger effect = lower value 0.95 | locus YGL253W, strain hxk2, stronger effect = lower value 0.956 | locus YGR078C, strain PAC10, stronger effect = lower value 0.882 | locus YGR252W, strain gcn5, stronger effect = lower value 0.802 | locus YHR013C, strain ard1, stronger effect = lower value 1.01 | locus YHR027C, strain rpn1, stronger effect = lower value 0.984 | locus YHR030C, strain SLT2, stronger effect = lower value 0.945 and 0.955 | locus YHR079C, strain IRE1 (second series), stronger effect = lower value 0.977 | locus YHR079C, strain IRE1, stronger effect = lower value 0.944 | locus YHR094C, strain hxt1, stronger effect = lower value 0.985 | locus YHR129C, strain ARP1, stronger effect = lower value 0.959 | locus YHR142W, strain chs7, stronger effect = lower value 0.904 | locus YHR200W, strain rpn10, stronger effect = lower value 0.923 | locus YIL066C, strain RNR3, stronger effect = lower value 0.88 | locus YIL073C, strain SPO22, stronger effect = lower value 0.955 | locus YIL125W, strain kgd1, stronger effect = lower value 0.979 | locus YIR030C, strain dcg1, stronger effect = lower value 0.962 | locus YJL092W, strain hpr5, stronger effect = lower value 0.972 | locus YJL095W, strain BCK1 (second series), stronger effect = lower value 0.974 | locus YJL115W, strain asf1, stronger effect = lower value 0.984 | locus YJL129C, strain trk1, stronger effect = lower value 0.993 | locus YJL134W, strain LCB3, stronger effect = lower value 0.967 | locus YJL154C, strain vps35, stronger effect = lower value 0.987 | locus YJL164C, strain tpk1, stronger effect = lower value 0.966 | locus YJL166W, strain qcr8, stronger effect = lower value 0.945 | locus YJL168C, strain set2, stronger effect = lower value 0.977 | locus YJL187C, strain SWE1 (second series), stronger effect = lower value 0.947 | locus YJL187C, strain SWE1, stronger effect = lower value 0.973 | locus YJR043C, strain POL32, stronger effect = lower value 0.887
active: locus YDL192W, strain arf1, stronger effect = lower value 0.866 | locus YDR162C, strain NBP2, stronger effect = lower value 0.822 | locus YDR195W, strain ref2 1.14 [resistant] | locus YDR502C, strain sam2, stronger effect = lower value 0.918 | locus YER155C, strain BEM2 (second series), stronger effect = lower value 0.832 | locus YGR135W, strain pre9, stronger effect = lower value 0.881
0.785 (active) and 0.957 (inactive): locus YJL095W, strain BCK1, stronger effect = lower value
